Assay outcomes from PubChem BioAssay.
Shown are actives, neighbours in structure and some others; about 1.7% of the full set was active somewhere.
TLR4-MyD88 BLA: inhibitors of TLR4-MyD88 association in cells, primary screen, cell-based, HeLa CL3-4, BLA complementation, FRET ratio; AID 861, 2007; HeLa CL3-4 TLR4/MyD88 BLA complementation; inhibition, % at 8.4 µM; 200,000 compounds, 0.18% hits; in the data active = inhibition above about 25%;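 also: 0% = vehicle and 100% = reference inhibitor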
ABCB6 inh MLPCN: ABCB6 transporter inhibitors, primary screen, K562-ABCB6 cells, flow cytometry, MLPCN library | K562-ABCB6 porphyrin accumulation, 1 h; hits give low values | fluorescence ratio to DMSO, % at 10 µM | AID 602162, 2011 | 360,000 compounds, 0.19% hits;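 active = fluorescence ratio to DMSO below 75%, the collection mean minus 3 SD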;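 also: signal is porphyrin accumulated inside mitochondria; 100% equals median channel fluorescence of DMSO control wells; lower ratio means ABCB6 inhibition with less porphyrin fluorescence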
Target sequence (Q9NP58 whole entry, looked up): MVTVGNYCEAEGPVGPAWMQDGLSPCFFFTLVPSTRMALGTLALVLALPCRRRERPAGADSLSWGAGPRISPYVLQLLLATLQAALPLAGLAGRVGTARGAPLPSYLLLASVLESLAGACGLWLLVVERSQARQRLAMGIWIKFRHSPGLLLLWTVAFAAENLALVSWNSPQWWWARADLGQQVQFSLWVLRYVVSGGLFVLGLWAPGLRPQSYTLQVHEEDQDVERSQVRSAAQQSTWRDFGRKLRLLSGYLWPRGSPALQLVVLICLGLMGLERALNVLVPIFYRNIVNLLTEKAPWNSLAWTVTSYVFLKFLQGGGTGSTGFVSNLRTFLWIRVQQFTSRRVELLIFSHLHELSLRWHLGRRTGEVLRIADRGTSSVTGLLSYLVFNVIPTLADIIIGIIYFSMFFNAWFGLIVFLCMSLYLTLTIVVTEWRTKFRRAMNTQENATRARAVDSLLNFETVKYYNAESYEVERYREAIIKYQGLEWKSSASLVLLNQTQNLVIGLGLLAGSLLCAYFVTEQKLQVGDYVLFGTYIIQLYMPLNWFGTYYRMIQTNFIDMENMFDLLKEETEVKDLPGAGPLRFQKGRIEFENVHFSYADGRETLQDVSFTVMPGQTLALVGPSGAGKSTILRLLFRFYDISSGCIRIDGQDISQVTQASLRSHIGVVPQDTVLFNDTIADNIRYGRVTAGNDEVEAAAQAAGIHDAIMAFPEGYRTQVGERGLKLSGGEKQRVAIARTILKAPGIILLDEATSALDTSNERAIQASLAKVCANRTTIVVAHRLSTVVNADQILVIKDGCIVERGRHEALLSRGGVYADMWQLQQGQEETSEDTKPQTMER
TLR9-MyD88 inh: inhibitors of TLR9-MyD88 association in cells, primary screen, cell-based, CHO, BLA complementation, fluorescence | CCF4 FRET ratio | inhibition, % at 4.98 µM | 340,000 compounds, 0.21% hits | AID 504734, 2011;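 active = inhibition above the mean over all tested compounds plus 3 SD, cut at about 21% in these data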;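 also: 0% = DMSO only wells and 100% = clavulanate BLA inhibitor control wells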
NOD2-RIPK2 inh: NOD2-RIPK2 binding disruptors in cells, primary screen, fluorescence, CHO cells, BLA complementation; 360,000 compounds, 0.38% hits; inhibition, % at 4.98 µM; CCF4 ratio; Receptor-interacting serine/threonine-protein kinase 2 (Homo sapiens), O43353; in the data active = inhibition above about 21%;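 also: 0% = vehicle only and 100% = reference blocker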
Myeloid diff 2: induction of myeloid progenitor differentiation, primary screen, cell-based, flow cytometry, MLPCN library. ER-HoxA9 myeloid progenitors, lysozyme-GFP differentiation. calls only at 10 µM. 360,000 compounds, 1% hits. AID 624256, 2012;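 active = normalized GFP-positive differentiation at or above the plate's own cutoff, the solvent-only control mean plus 3 SD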;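 also: cells exposed to compound for four days before flow analysis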
Myeloid diff CP1: inducers of myeloid progenitor differentiation, confirmation, cell-based, GFP/Mac1 flow cytometry, cherry pick 01; ER-HoxA9 myeloid progenitors, GFP/Mac1 double-positive flow; shares compounds with Myeloid diff 2; 2,300 compounds, 2% hits; calls only;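 active = share of green or green-and-red cells above 9 and 9% in run 1 or 4 and 3% in run 2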
GFP autofluor: flagged as fluorescent in myeloid differentiation counter-screen. shares compounds with Myeloid diff 2. 2,300 compounds, 7.4% hits. AID 651707. ER-HoxA9 myeloid progenitors, no estrogen, GFP autofluorescence flow cytometry; vehicle wells 0%, positive control 100%. fluorescence response, % (test concentration not listed);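 active = over 5% cells positive for green fluorescent reporter, or over 2% positive for both it and APC stain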;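 also: range taken on the double positive population between DMSO and positive control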
An asterisk follows results filed as active; i = inactive; ? = inconclusive; . = no result given; + = active, no number.

SMILES | TLR4-MyD88 BLA | ABCB6 inh MLPCN | TLR9-MyD88 inh | NOD2-RIPK2 inh | Myeloid diff 2 | Myeloid diff CP1 | GFP autofluor
Cc1ccc([C@@H]2C[C@H]3[C@@H](CN2S(=O)(=O)c2ccc(Cl)cc2)C(=O)C[C@@H](c2ccc(Cl)cc2)N3S(=O)(=O)c2ccccc2C)cc1 | . | 92 | -1 | -3 | i | . | .
CCOC(=O)/C=C1\Nc2ccccc2OC1=O | -9 | 94 | -2 | 1 | + | i | 0
COc1ccc(C2=NN(C(=O)CSC3=NN4CCCC(=O)N=C4S3)C(c3cccc(OC)c3OC)C2)cc1 (centres undefined) | -2 | 86 | 7 | -11 | i | . | .
COc1ccc(CCNC(=O)c2ccc(C)s2)cc1OC | 12 | 99 | 5 | 5 | i | . | .
C#Cc1ccc([C@H]2C=C(C(=O)NCc3nc4ccccc4[nH]3)O[C@@H](OCc3ccc(CO)cc3)C2)cc1 | . | 94 | -6 | -4 | i | i | 0
COc1ccc(S(=O)(=O)N2CCN(C(=O)NCc3ccc(C)cc3)CC2)cc1 | . | 99 | -3 | 5 | i | . | .
O=C(Nc1ccc(Cl)cn1)c1ccc([N+](=O)[O-])o1 | 0 | 110 | -13 | 1 | + | i | 1
Cc1ccc(S(=O)(=O)N(Cc2cc3cccc(C)c3[nH]c2=O)c2ccccc2)cc1 | 4 | 96 | 9 | -7 | + | i | 0
C[C@]12CCC3C(CC[C@H]4CC(O)CC[C@]34C)C1CC/C2=N/O (some centres undefined) | . | 93 | 6 | 4 | i | . | .
Cc1onc(-c2c(Cl)cccc2Cl)c1C(=O)NCc1ccc(S(N)(=O)=O)cc1 | . | 101 | -6 | -8 | i | i | 0
CC(C)(O)P(=O)(O)CCc1ccccc1 | . | 102 | -6 | 2 | i | . | .
Cc1ccc(C)c(-n2c(-c3ccc(Br)cc3)csc2=NC(=O)c2ccccc2F)c1 | . | 100 | -11 | -11 | i | . | .
COC(=O)CNC(=O)COc1ccccc1 | 3 | 113 | 3 | 0 | + | i | 0
Cc1c(Cl)cnc(NC(=O)COC(=O)[C@H](C)NC(=O)c2ccccc2)c1Cl | . | 102 | -18 | -16 | i | . | .
CCCn1ncc(CN2CCC(C(=O)Nc3cccc(-c4cccc(F)c4)c3)CC2)c1C | . | 105 | -5 | -9 | + | i | 0
CCN1C(=O)c2cccc3c(S(=O)(=O)N4CCCC4C(=O)O)ccc1c23 (centres undefined) | . | 93 | -3 | 8 | i | . | .
CCCC(=O)Nc1cc(-c2nc3ncccc3o2)ccc1C | 14 | 146 | 4 | 7 | . | i | 0
Cc1cc(OCC(=O)Nc2ccncc2)cc(C)c1Cl | . | 98 | -3 | 8 | i | . | .
CC(=O)n1cc(Nc2ccccc2C(=O)O)c2ccccc21 | 11 | 100 | 6 | -1 | i | . | .
Cn1c(=O)c(/C=C/c2ccc(F)cc2)nc2ccccc21 | -13 | 100 | -6 | -8 | i | . | .
COC(=O)C1=C(C)N(Cc2ccccc2)C(=NCc2cc(OC)c(OC)c(OC)c2)N[C@H]1CCc1ccccc1 | . | 94 | 1 | -11 | + | i | 0
N#Cc1nc(-c2cccs2)oc1NCc1ccccc1 | -12 | 102 | 3 | 0 | i | . | .
CCN1CCN(c2ccc(S(=O)(=O)N3CCCCC3)cc2NC(=O)/C=C/c2ccc(Cl)cc2)CC1 | . | 98 | 2 | 4 | + | i | 16*
CN(C)c1ncnc2c1ncn2C1OC(CO)C(O)C1O (centres undefined) | -9 | 105 | 3 | -6 | + | i | 0
c1csc(-c2noc(COc3ccc4c(c3)CCCC4)n2)c1 | -1 | 100 | 0 | -5 | i | i | 0
SMILES | TLR4-MyD88 BLA | ABCB6 inh MLPCN | TLR9-MyD88 inh | NOD2-RIPK2 inh | Myeloid diff 2 | Myeloid diff CP1 | GFP autofluor
Cc1ccc(CN2CCC(n3nccc3NC(=O)c3ccccc3C)CC2)o1 | . | 102 | -3 | -8 | i | . | .
O=c1cc(CN2CCCC2)c2c(ccc3ccccc32)o1 | . | 99 | . | 2 | i | . | .
COc1cc2nc(CN(C)Cc3nc4ccccc4c(=O)[nH]3)[nH]c(=O)c2cc1OC | -4 | 104 | 0 | -9 | i | i | 0
C#CCOCCOCCOCCNc1nc(N2CCN(C(=O)[C@H]([C@@H](C)CC)n3cc([C@@H](N)Cc4ccc(O)cc4)nn3)CC2)nc(N2CCN(C(=O)[C@H](CCCCN)n3cc([C@@H](N)CC(C)C)nn3)CC2)n1 | -1 | . | . | . | . | . | .
Cc1ccc(S(=O)(=O)N2CCN(S(=O)(=O)c3ccc(C)cc3)C3OCCOC32)cc1 (centres undefined) | 7 | 98 | 3 | -10 | i | i | 0
N#C/C(=C/c1ccc(-c2ccc([N+](=O)[O-])cc2)o1)c1nnc(N2CCOCC2)n1-c1ccccc1 | . | 207 | -15 | 4 | + | i | 4
O=C(NC1CCCCC1)C(c1ccncc1)n1c(=O)c(-c2ccccc2)nc2ccccc21 (centres undefined) | . | . | . | -4 | i | . | .
CN=C1SC(CC(=O)Nc2cccc(C(F)(F)F)c2)C(=O)N1C (centres undefined) | 2 | 100 | 4 | 5 | i | i | 0
Cc1ccc(NC(=O)C(C)SCc2nc3sc(C)c(C)c3c(=O)[nH]2)nc1 (centres undefined) | . | 112 | -4 | -4 | i | . | .
Cc1cccc(N2CCN(C(=O)C3CCN(S(=O)(=O)N4CCOCC4)CC3)CC2C)c1 (centres undefined) | -9 | 91 | 8 | -6 | + | i | 2
Cc1cc(NC(=O)C2CC(=O)N(c3ccc(F)cc3)C2)no1 (centres undefined) | . | 99 | -6 | -4 | i | . | .
CC(C)c1ccc(-c2cc(C(=O)N3CCOCC3)c3cc(Br)ccc3n2)cc1 | . | 101 | -7 | -13 | i | . | .
CCN(C[C@H]1N[C@@](CC)(C(=O)OC)[C@H]2C(=O)N(Cc3ccccc3)C(=O)[C@@H]12)S(=O)(=O)c1ccc(OC)cc1 | . | 108 | -16 | -22 | i | i | 0
COc1cc(OC)cc(-c2c(C#Cc3ccsc3)c3cc(-c4ccc5c(c4)OCCO5)ccc3n2C)c1 | . | 97 | -11 | -8 | i | . | .
Nc1nnc(CCOc2ccccc2Cl)s1 | -3 | 96 | -9 | 2 | i | i | 0
CN(C)S(=O)(=O)N1CCC(Oc2ccc(C(=O)N3CCCCCCC3)cc2)CC1 | . | 86 | 2 | 0 | ? | . | .
O=C(O)C1=C[C@H](c2csc3ccccc23)C[C@H](OCc2ccc(CO)cc2)O1 | 0 | 92 | -3 | -1 | i | . | .
COc1ccc(S(=O)(=O)NC(=O)C2(C)CCN2C(=O)Cc2ccc(-c3ccccc3)cc2)cc1 (centres undefined) | . | 98 | . | 1 | ? | . | .
